# Assay outcomes (PubChem)
# An excerpt weighted towards active compounds, which were near 15% of everything screened.
# HCMV inh: blocks human cytomegalovirus replication; 4.5% of 410,000 active; AID 1259415; HFF cells, HCMV-luciferase reporter, 72 h; stronger effect = lower value; activity change, negative = inhibition, % at 57.5 µM; in the data active = activity change below about -60%; inconclusive = no clear call, values can overlap the other calls; inactive = above about -39%; note: % is set by controls: 0 for no effect and ±100 for the full control effect
#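 Two-dose cell screen: HFF monolayers treated with compounds and infected with luciferase-expressing HCMV at 1 PFU/cell, 72 h at 37C, then lysed for luciferase measurement.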
# Pf growth 96h: inhibits malaria parasite growth, 96 h | 6.9% of 320,000 active | P. falciparum luciferase reporter growth, 96 h | AID 504834 | Potency, µM (titrated, usually from 28.7 µM), for the others: at the top dose activity change, negative = inhibition, most hits filed as inhibitors; note: potency is the fitted concentration of half-maximal effect; % is set by controls: 0 for no effect and ±100 for the full control effect
#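 Parasite growth measured via integrated firefly luciferase reporter in P. falciparum. Infected erythrocytes at 2% hematocrit, 0.05% parasitemia final were treated 96 hours at 37 C under 5% CO2, and luminescence was read.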
# Sm TGR block: inhibitors of Schistosoma mansoni thioredoxin glutathione reductase; purified TGR, DTNB reduction, TNB absorbance 405 nm; Potency, µM (series often up to 114 µM), for inactives: at the top dose activity change, negative = inhibition, actives largely listed as inhibitors; 3% of 360,000 active; AID 485364; note: potency is the fitted concentration of half-maximal effect; % is set by controls: 0 for no effect and ±100 for the full control effect; nearly all actives have a fitted effect of over 60% in size
#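 TGR 20 nM + NADPH 100 uM (dispensed conc.), cpd preinc 15 min RT; start with NADPH (500 uM addition) then DTNB (15 mM addition). Kinetic TNB absorbance, 405 nm filter. Four-parameter Hill fit across titration.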
# Pf growth 48h: inhibits P. falciparum growth in the first generation, 48 h | P. falciparum luciferase growth in erythrocytes, 48 h | Potency, µM (top dose mostly 28.7 µM), without a hit: at the highest dose activity change, negative = inhibition, hits mostly inhibitors | 5.9% of 310,000 active; note: potency is the fitted concentration of half-maximal effect; % is set by controls: 0 for no effect and ±100 for the full control effect
#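 First compound was added to culture medium, then infected red cells at 0.1% parasitemia and 2% hematocrit (final). After incubation at 37 C under 5% CO2, luciferase detection reagent was dispensed and light output recorded.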
# HCV inh: blocks hepatitis C virus. Huh7.5.1 HCVcc-Cre infection, luciferase reporter, 44 h. Potency, µM (highest dose often 41.8 µM), for inactives: at the top dose activity change, negative = inhibition, usual class: inhibitors. 3.4% of 340,000 active. AID 651820; note: potency is the fitted concentration of half-maximal effect; % is set by controls: 0 for no effect and ±100 for the full control effect
#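 Seed cells (1,000/well) for 4 h; treat with compound and infect with HCVcc-Cre, moi about 0.5. Incubate 44 h, then detect luciferase activity.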
# SARS PLpro yeast: blocks SARS-CoV papain-like protease in a yeast assay | S. cerevisiae expressing SARS-CoV PLpro, growth rescue | Potency, µM (top dose mostly 32.9 µM), without a hit: top-dose activity, positive = growth rescue, most hits filed as activators | AID 485353 | 0.19% of 330,000 active; calls by dose curve; note: potency is the fitted concentration of half-maximal effect; 0% is about no effect; nearly all actives have a fitted effect of over 55% in size
# Numbers without * were called inactive; ? = inconclusive; nt = no result given; [ ] = another dose, or the depositor's remark. Unless noted, calls come from the whole dose curve; as a rule, active = well fitted curve in the direction sought with a large enough effect; inconclusive = small, poorly fitted or top-dose-only effect, or another doubt; inactive = no such curve, though single readings can be large; an effect the other way counts as inactive or inconclusive.
SMILES,HCMV inh,Pf growth 96h,Sm TGR block,Pf growth 48h,HCV inh,SARS PLpro yeast
COCCN(Cc1nc(C2(c3ccc(C)cc3)CCCC2)no1)C(C)C,-23,13µM*,-8%,?,-8%,1%
c1ccc(-c2ccc3ncccc3n2)cc1,25,nt,nt,nt,nt,nt
N#Cc1ccccc1S(=O)(=O)N1CCNS(=O)(=O)c2ccccc21,-20,nt,nt,nt,4%,3%
Cc1c(Cl)cnc(NC(=O)COC(=O)c2cccc(S(=O)(=O)N3c4ccccc4CC3C)c2)c1Cl (stereo unspecified),90,5%,-4%,2%,17%,9%
C=C1[C@@H](OC(C)=O)CC[C@]2(C)[C@@H]1C[C@@H]1C[C@H](OC(C)=O)C(C)=C([C@@H](OC(C)=O)[C@@H]2OC(C)=O)C1(C)C,-3,7.4µM*,9%,6.6µM*,?,-1%
Cc1cc(C(=O)CSc2nnc(N)s2)c(C)n1CCc1ccc(Cl)cc1,-27,?,0%,-21%,?,-5%
CC(C)(C)Cc1nnc(NC(=O)CCc2ccccc2)s1,74,-24%,-2%,49%,2%,-7%
CN(C)c1cc(NC(=O)CNC(C)(C)CC(C)(C)C)c2ccccc2n1,-60*,18%,0%,6%,?,-6%
Cc1cc(C(C)C)n2c(nc3ccccc32)c1C#N,nt,-14%,8%,37%,nt,-1%
COc1cc(OC)c(C2CC(=O)N3CN(c4ccccc4C)CSC3=C2C#N)cc1OC (stereo unspecified),11,4%,32µM*,?,?,4%
O=C(O)COc1ccccc1C(Nc1cccnc1)c1cc(Cl)c2cccnc2c1O (stereo unspecified),nt,1%,1µM*,14%,2%,?
COC(=O)CN(C#N)c1nc(NC(C)C)nc(OC)n1,-4,?,-8%,0%,-5%,10%
CCN(C(=O)CN1C(=O)S/C(=C\c2cccc(OC)c2)C1=O)C1CCS(=O)(=O)C1 (stereo unspecified),?,8.3µM*,-8%,?,20%,-1%
COc1ccc(-c2cn(-c3ccccc3)c3[n+]2CCS3)cc1,-100*,0.1µM*,-1%,0.93µM*,?,-14%
COc1ccccc1-n1c(SCC(=O)N2CCOCC2)nc2ccccc2c1=O,28,1%,-11%,21%,?,-2%
O=C(Oc1ccc(Cl)c2cccnc12)c1cccnc1,58,?,40µM*,?,?,0%
NNc1ncnc2scc(-c3ccc(Cl)cc3)c12,-99*,?,0%,?,?,-15%
CN(C)S(=O)(=O)c1cccc(C(=O)NC2CCSc3ccccc32)c1 (stereo unspecified),-11,12µM*,-5%,?,-4%,-1%
O=C(NNC1CC(=O)N(c2ccc(F)cc2)C1=O)c1cccnc1 (stereo unspecified),-21,15%,7.9µM*,6%,24%,-1%
Cc1ccccc1N1CCN(C2CCCN(C(=O)c3ccsc3)C2)CC1 (stereo unspecified),16,?,-29%,-16%,-2%,2%
COc1ccc(/C=C/C(=O)OCn2c(SC)nnc(C)c2=O)cc1OC,0,-28%,28µM*,6%,-13%,-5%
CCOC(=O)C1CCN(C(=O)c2cccc(Cl)c2)CC1,-2,7.4µM*,-2%,-8%,7%,-1%
CC(C)(C)NS(=O)(=O)c1ccc(NS(C)(=O)=O)cc1,-15,-2%,-5%,nt,1%,13%
Cc1ccc(C(=O)Nc2ccc3ccccc3c2)cc1,?,?,-15%,132%,-24%,-8%
O=C1CN(S(=O)(=O)Cc2ccccc2)C[C@@H]2[C@H](c3ccc(Br)cc3)[C@@H](CO)N12,7,nt,nt,nt,nt,nt
COc1ccc([N+](=O)[O-])cc1N(CC(=O)NCCC1=CCCCC1)S(C)(=O)=O,15,27%,-7%,-19%,0%,3%
CC1=Nc2cc(C(=O)NC3CCC(C)CC3)ccc2Sc2c(C)ccc(C)c21 (stereo unspecified),nt,nt,5%,nt,nt,nt
COc1ccc2c(c1)c1c(c(=O)n(Cc3ccccc3)c(=O)n1CC(=O)NCc1ccc(C)cc1)n2C,10,nt,2%,nt,nt,nt
